Assay results from PubChem BioAssay (NCATS).
Where “and” joins values, the source holds several entries; their conditions need not be identical. Identical values can stand only once. Records with an inconclusive call do not appear. Values without a mark were called inactive. Calls of active or inactive are those of the source. Calls follow the shape of the dose curve; as a rule, active = well fitted curve in the direction sought with a large enough effect; inconclusive = small, poorly fitted or top-dose-only effect, or another doubt; inactive = no such curve, though single readings can be large; an effect the other way counts as inactive or inconclusive.

What was measured:
[1] = tested on: CRL-7250; experiment: Cytotoxic Profiling of Annotated Libraries Using Quantitative High-Throughput Screening (AID 1296008); conditions: Five cell lines viability, CellTiter-Glo ATP luminescence, 48-72 h; max response: stronger effect = lower value; also: nearly all actives have a fitted effect of over 60% in size; also: potency is read from the fitted curve at half-maximal effect; as to max response: % is scaled to controls: 0 for no effect and ±100 for the full control effect
How it was run: (§1)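 Compounds were pin-transferred onto cells and incubated 48 or 72 hr at 37 degree Celsius, 95% humidity. CellTiter-Glo was added, plates sat 10 min at room temperature, then ATP-coupled luminescence was imaged as the viability read-out.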

[2] = tested on: HEK293; experiment: as above; conditions: Five cell lines viability, CellTiter-Glo ATP luminescence, 48-72 h; max response: stronger effect = lower value
How it was run: as §1

[3] = tested on: HaCat; experiment: as above; conditions: Five cell lines viability, CellTiter-Glo ATP luminescence, 48-72 h; max response: stronger effect = lower value
How it was run: as §1

[4] = tested on: KB-3-1; experiment: as above; conditions: Five cell lines viability, CellTiter-Glo ATP luminescence, 48-72 h; max response: stronger effect = lower value
How it was run: as §1

[5] = tested on: NIH3T3; experiment: as above; conditions: Five cell lines viability, CellTiter-Glo ATP luminescence, 48-72 h; max response: stronger effect = lower value
How it was run: as §1

[6] = tested on: MCC-13; experiment: qHTS assay to identify novel small-molecules to repurpose for Merkel cell carcinoma treatment (AID 1296009); conditions: MCC and control cell lines, CellTiter-Glo viability, 72 h; series mostly up to 46 µM; also: nearly all actives have a fitted effect of over 60% in size; also: potency is read from the fitted curve at half-maximal effect
How it was run: (§2)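 Cells exposed to NPC (8-point) and MIPE (11-point) compound dilutions for 72 hr at 37 degree celsius; viability read by CellTiter-Glo luminescence, normalized to no-cell and DMSO in-plate controls.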

[7] = tested on: MCC-26; experiment: as above; conditions: MCC and control cell lines, CellTiter-Glo viability, 72 h; series mostly up to 46 µM
How it was run: as §2

[8] = tested on: MKL-1; experiment: as above; conditions: MCC and control cell lines, CellTiter-Glo viability, 72 h; series mostly up to 46 µM
How it was run: as §2

[9] = tested on: MKL-2; experiment: as above; conditions: MCC and control cell lines, CellTiter-Glo viability, 72 h; series mostly up to 46 µM
How it was run: as §2

[10] = tested on: UISO; experiment: as above; conditions: MCC and control cell lines, CellTiter-Glo viability, 72 h; series mostly up to 46 µM
How it was run: as §2

[11] = tested on: WaGa; experiment: as above; conditions: MCC and control cell lines, CellTiter-Glo viability, 72 h; series mostly up to 46 µM
How it was run: as §2

[12] = tested on: C33A; experiment: Primary qHTS to identify gynecologic anti-cancer compounds using libraries of approved drugs and bioactive compounds (AID 1345084); conditions: Gynecologic cancer cell panel viability, ATPlite luminescence, 48 h; series mostly up to 57.5 µM; also: % is scaled to controls: 0 for no effect and ±100 for the full control effect; nearly all actives have a fitted effect of over 55% in size
How it was run: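 Measured: luminescence after ATPlite addition (15 min, RT). Exposure: 48 h, 37 C, 5% CO2.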

[13] = tested on: HEK293T; experiment: qHTS assay to identify novel small-molecules to repurpose for Merkel cell carcinoma treatment (AID 1296009); conditions: MCC and control cell lines, CellTiter-Glo viability, 72 h; at 44.8 µM (top of the series) unless noted; also: nearly all actives have a fitted effect of over 60% in size; also: potency is read from the fitted curve at half-maximal effect
How it was run: as §2

[14] = tested on: W2; experiment: qHTS profiling for inhibitors of Plasmodium falciparum proliferation (AID 504749); conditions: P. falciparum in erythrocytes, SYBR Green DNA, 72 h; series mostly up to 28.7 µM
How it was run: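 P. falciparum-infected erythrocytes (0.3% parasitemia, 2.5% hematocrit final) were exposed to compounds for 72 h at 37 C in 5% CO2, then lysed with SYBR Green buffer overnight at room temperature; parasite DNA fluorescence was normalized to artemisinin and DMSO controls.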

[15] = tested on: CRL-7250; experiment: qHTS assay to identify novel small-molecules to repurpose for Merkel cell carcinoma treatment (AID 1296009); conditions: MCC and control cell lines, CellTiter-Glo viability, 72 h; at 44.8 µM (top of the series) unless noted; also: nearly all actives have a fitted effect of over 60% in size; also: potency is read from the fitted curve at half-maximal effect
How it was run: as §2

[16] = tested on: NIH3T3; experiment: as above; conditions: MCC and control cell lines, CellTiter-Glo viability, 72 h; at 44.8 µM (top of the series) unless noted
How it was run: as §2

CCOCCOC(C)=O
max response [1]: -13% | max response [2]: -1.29% | max response [3]: -11.2% | max response [4]: -19.2% | max response [5]: -2.47% | Potency [6]: inactive | Potency [7]: inactive | Potency [8]: inactive | Potency [9]: inactive | Potency [10]: inactive | Potency [11]: inactive | Potency [12]: inactive

CC1(N2CCC(n3c([C@@H]4CCCNC4)nc4ccccc43)CC2)CCCCCCC1
Potency [1]: 14800 nM (active) | Potency [2]: 4.69 µM (active) and 7.31 µM (active) | max response [3]: -28.8% | Potency [6]: inactive | Potency [8]: 23500 nM (active) | Potency [9]: 13200 nM (active)

O=c1cccc2n1CC1CNC[C@H]2C1
max response [1]: -0.274% | max response [2]: -2.71% | max response [3]: -12.2% | outcome [4]: inactive | max response [5]: -3.34% | Potency [6]: inactive | Potency [7]: inactive | Potency [8]: 14800 nM (active) | Potency [9]: 2640 nM (active) | Potency [10]: inactive | Potency [11]: 2350 nM (active)

S=C(NC1CCCCC1)N1CCC(c2cnc[nH]2)CC1
max response [1]: -0.728% | max response [2]: -0.423% | max response [3]: -12.4% | max response [4]: -10.7% | max response [5]: -20.5% | Potency [12]: inactive

C[C@]12CC[C@H]3[C@@H](CCC4=CC(=O)CC[C@@]43C)[C@H]1CC[C@H]2OC(=O)CCC1CCCC1
max response [1]: 2.84% | outcome [2]: inactive | max response [3]: 4.09% | max response [4]: 9.03% | max response [5]: 3.21% | outcome [13]: inactive | Potency [6]: inactive | Potency [7]: inactive | Potency [8]: inactive | Potency [9]: inactive | Potency [10]: inactive | Potency [11]: inactive

C[C@]12CCC(=O)C(O)=C1CC[C@@H]1[C@H]3CCC(=O)[C@@]3(C)CC[C@@H]12
Potency [14]: inactive | max response [1]: -0.395% | max response [2]: -10.2% | max response [3]: -3.05% | max response [4]: 3.15% | max response [5]: 4.69% | Potency [6]: inactive | Potency [7]: inactive | Potency [8]: inactive | Potency [9]: inactive | Potency [10]: inactive | Potency [11]: inactive

CC1=C(C(=O)O)N2C(=O)[C@@H](N)[C@H]2SC1
outcome [1]: inactive | outcome [2]: inactive | max response [3]: 3.51% | outcome [5]: inactive | outcome [15]: inactive [at 17.4 µM] | outcome [13]: inactive [at 17.4 µM] | Potency [6]: inactive | Potency [7]: inactive | Potency [8]: inactive | Potency [9]: inactive | outcome [16]: inactive [at 17.4 µM] | Potency [10]: inactive | Potency [11]: inactive | Potency [12]: inactive

CO[C@H]1CCC(O[C@H]2C[C@H]([C@]3(C)CC[C@]4(C[C@H](O)[C@@H](C)[C@@H]([C@@H](C)C=C(C)C(=O)[C@H](C)C[C@H](C)C(=O)O)O4)O3)O[C@]3(O[C@@H]([C@H]4O[C@@](O)(CO)[C@H](C)C[C@H]4C)C[C@H]3C)[C@H]2C)O[C@H]1C (stereo not given in full)
Potency [1]: 1050 nM (active) | Potency [2]: 590 nM (active) | max response [3]: -21.4% | Potency [8]: 935 nM (active) | Potency [9]: 662 nM (active) | Potency [11]: 935 nM (active)

C[C@@H]1O[C@@H](O[C@@H]2C=C3CC[C@@H]4[C@@H](CC[C@]5(C)[C@H](c6ccc(=O)oc6)CC[C@@]45O)[C@@]3(C)CC2)[C@H](O)[C@H](O)[C@H]1O
Potency [1]: 11.8 nM (active) | Potency [2]: 16.6 nM (active) | Potency [3]: 46.9 nM (active) | Potency [4]: 26.4 nM (active) | Potency [5]: 3720 nM (active) | Potency [6]: 37.2 nM (active) | Potency [8]: 105 nM (active) | Potency [9]: 132 nM (active) | Potency [11]: 41.8 nM (active)

CC[C@@]1(O)C(=O)OCc2c1cc1n(c2=O)Cc2cc3ccccc3nc2-1
Potency [1]: 418 nM (active) | Potency [2]: 41.8 nM (active) | Potency [3]: 46.9 nM (active) | Potency [4]: 469 nM (active) | Potency [5]: 148 nM (active) | Potency [6]: 26.4 nM (active) | Potency [8]: 33.2 nM (active) | Potency [9]: 74.3 nM (active) | Potency [10]: 29.6 nM (active) | Potency [11]: 20.9 nM (active)

COc1cc2cc(c1Cl)N(C)C(=O)C[C@H](OC(=O)C(C)C)[C@]1(C)O[C@H]1[C@H](C)[C@@H]1C[C@@](O)(NC(=O)O1)[C@H](OC)C=CC=C(C)C2
max response [1]: -68.5% | max response [2]: -91.4% | max response [3]: -21.1% | Potency [4]: 332 nM (active) | max response [5]: -88.8% | Potency [6]: inactive | Potency [8]: inactive | Potency [9]: inactive | Potency [10]: inactive | Potency [11]: inactive

O=[N+]([O-])c1ncc[nH]1
max response [1]: -4.09% | max response [2]: -7.79% | max response [3]: -7.46% | max response [5]: -0.757% | Potency [6]: inactive | Potency [7]: inactive | Potency [8]: inactive | Potency [9]: inactive | Potency [10]: inactive | Potency [11]: inactive

C=C[C@@H]1CN2CCC1C[C@@H]2[C@@H](O)c1ccnc2ccccc12 (stereo not given in full)
max response [1]: -5.2% | Potency [2]: 18700 nM (active) | max response [3]: -17.4% | max response [5]: -16.7% | Potency [6]: inactive | Potency [7]: inactive | Potency [8]: inactive | Potency [9]: inactive | Potency [11]: inactive

c1ccc2c(CN3CCNCC3)cccc2c1
max response [1]: -5.13% | max response [2]: -5.02% | max response [3]: 2.18% | outcome [4]: inactive | max response [5]: 4.9% | Potency [6]: inactive | Potency [7]: inactive | Potency [8]: inactive | Potency [9]: inactive | Potency [10]: inactive | Potency [11]: inactive

O=C1CCC[C@@H]2[C@H]3CCCN4CCC[C@@H](CN12)[C@@H]34
max response [1]: 0.603% | max response [2]: -4.12% | max response [3]: 3.98% | max response [4]: 2.17% | outcome [5]: inactive | Potency [6]: inactive | Potency [7]: inactive | Potency [8]: inactive | Potency [9]: inactive | outcome [16]: inactive | Potency [10]: inactive | Potency [11]: inactive
